Measured values reported in PMC11006913.
Substitutions are numbered along the chain they refer to.

How the values were obtained:
Assay in all cases: PBM; 200 nM protein, PBS
Details in all cases: dsDNA, one strand shown
ALX4 [1] = target: ALX4 (Homo sapiens, UniProt Q9H161 200-286)
ALX4 [2] = target: ALX4 (Homo sapiens, UniProt Q9H161 200-286, Q225E)
VAX1 [3] = target: VAX1 (Homo sapiens, UniProt Q5SQQ9 86-172)
VAX1 [4] = target: VAX1 (Homo sapiens, UniProt Q5SQQ9 86-172, T142I)
VAX1 [5] = target: VAX1 (Homo sapiens, UniProt Q5SQQ9 86-172, K157R)
VAX1 (Homo sapiens, UniProt Q5SQQ9 86-172, K157R), sequence (Q5SQQ9 86-172 K157R): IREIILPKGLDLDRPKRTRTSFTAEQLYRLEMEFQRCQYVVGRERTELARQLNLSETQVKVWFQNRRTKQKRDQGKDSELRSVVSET

PAX4 [6] = target: T1, PAX4 (Homo sapiens, UniProt O43316 9-242, R200K)
T1 sequence: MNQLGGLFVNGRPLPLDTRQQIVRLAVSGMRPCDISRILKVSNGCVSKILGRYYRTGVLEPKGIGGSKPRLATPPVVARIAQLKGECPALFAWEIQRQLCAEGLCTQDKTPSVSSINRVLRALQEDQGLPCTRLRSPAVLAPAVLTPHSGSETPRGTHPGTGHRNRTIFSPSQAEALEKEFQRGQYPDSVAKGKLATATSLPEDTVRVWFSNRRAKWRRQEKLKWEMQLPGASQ

PRRX1 [7] = target: PRRX1 (Homo sapiens, UniProt P54821 80-166, F113S)
PRRX1 (Homo sapiens, UniProt P54821 80-166, F113S), sequence (P54821 80-166 F113S): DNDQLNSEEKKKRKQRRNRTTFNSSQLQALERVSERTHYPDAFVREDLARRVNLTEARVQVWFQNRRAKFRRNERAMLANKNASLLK

PAX4 [8] = target: T2, PAX4 (Homo sapiens, UniProt O43316 9-242)
T2 sequence: T1 sequence with K192R

HOXA2 [9] = target: HOXA2 (Homo sapiens, UniProt O43364 129-215, R185T)
HOXA2 (Homo sapiens, UniProt O43364 129-215, R185T), sequence (O43364 129-215 R185T): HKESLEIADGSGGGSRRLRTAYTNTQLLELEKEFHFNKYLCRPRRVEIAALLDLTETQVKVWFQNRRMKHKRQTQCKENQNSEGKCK

MSX2 [10] = target: MSX2 (Homo sapiens, UniProt P35548 130-214, R199I)
MSX2 (Homo sapiens, UniProt P35548 130-214, R199I), sequence (P35548 130-214 R199I): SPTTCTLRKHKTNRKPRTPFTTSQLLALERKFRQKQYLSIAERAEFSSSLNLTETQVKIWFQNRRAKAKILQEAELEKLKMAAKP

PAX4 [11] = target: T3, PAX4 (Homo sapiens, UniProt O43316 9-242, R200Q)
T3 sequence: T1 sequence with K192Q

HOXA2 [12] = target: HOXA2 (Homo sapiens, UniProt O43364 129-215, R185K)
HOXA2 (Homo sapiens, UniProt O43364 129-215, R185K), sequence (O43364 129-215 R185K): as the sequence (O43364 129-215 R185T) above, with T57K counted along it

PAX4 [13] = target: T4, PAX4 (Homo sapiens, UniProt O43316 9-242, F177V)
T4 sequence: T1 sequence with F169V, K192R

MSX2 [14] = target: MSX2 (Homo sapiens, UniProt P35548 130-214)
MSX2 (Homo sapiens, UniProt P35548 130-214), sequence (P35548 130-214): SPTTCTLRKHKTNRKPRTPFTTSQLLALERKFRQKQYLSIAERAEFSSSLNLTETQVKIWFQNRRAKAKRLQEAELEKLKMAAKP

PAX4 [15] = target: T5, PAX4 (Homo sapiens, UniProt O43316 9-242, F177Y)
T5 sequence: T1 sequence with F169Y, K192R

MSX2 [16] = target: MSX2 (Homo sapiens, UniProt P35548 130-214, F161Y)
MSX2 (Homo sapiens, UniProt P35548 130-214, F161Y), sequence (P35548 130-214 F161Y): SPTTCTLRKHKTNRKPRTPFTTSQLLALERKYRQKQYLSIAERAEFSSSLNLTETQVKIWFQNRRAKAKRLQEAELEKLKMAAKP

PAX4 [17] = target: T6, PAX4 (Homo sapiens, UniProt O43316 9-242, R227W)
T6 sequence: T1 sequence with K192R, R219W

HOXA2 [18] = target: HOXA2 (Homo sapiens, UniProt O43364 129-215, Y150S)
HOXA2 (Homo sapiens, UniProt O43364 129-215, Y150S), sequence (O43364 129-215 Y150S): as the sequence (O43364 129-215 R185T) above, with Y22S, T57R counted along it

PRRX1 [19] = target: PRRX1 (Homo sapiens, UniProt P54821 80-166)
PRRX1 (Homo sapiens, UniProt P54821 80-166), sequence (P54821 80-166): as the sequence (P54821 80-166 F113S) above, with S34F counted along it

HOXA2 [20] = target: HOXA2 (Homo sapiens, UniProt O43364 129-215)
HOXA2 (Homo sapiens, UniProt O43364 129-215), sequence (O43364 129-215): as the sequence (O43364 129-215 R185T) above, with T57R counted along it

ALX3 [21] = target: ALX3 (Homo sapiens, UniProt O95076 139-225, N203Q)
ALX3 (Homo sapiens, UniProt O95076 139-225, N203Q), sequence (O95076 139-225 N203Q): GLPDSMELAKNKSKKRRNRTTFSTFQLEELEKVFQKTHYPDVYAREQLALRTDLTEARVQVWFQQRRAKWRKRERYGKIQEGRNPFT

PITX2 = PITX2 (Homo sapiens, UniProt Q99697 72-157)
ALX3 [22] = target: ALX3 (Homo sapiens, UniProt O95076 139-225)
ALX3 (Homo sapiens, UniProt O95076 139-225), sequence (O95076 139-225): as the sequence (O95076 139-225 N203Q) above, with Q65N counted along it

ALX3 [23] = target: ALX3 (Homo sapiens, UniProt O95076 139-225, L168Q)
ALX3 (Homo sapiens, UniProt O95076 139-225, L168Q), sequence (O95076 139-225 L168Q): as the sequence (O95076 139-225 N203Q) above, with L30Q, Q65N counted along it

ALX3 [24] = target: ALX3 (Homo sapiens, UniProt O95076 139-225, L168V)
ALX3 (Homo sapiens, UniProt O95076 139-225, L168V), sequence (O95076 139-225 L168V): as the sequence (O95076 139-225 N203Q) above, with L30V, Q65N counted along it

ALX3 [25] = target: ALX3 (Homo sapiens, UniProt O95076 139-225, N203S)
ALX3 (Homo sapiens, UniProt O95076 139-225, N203S), sequence (O95076 139-225 N203S): as the sequence (O95076 139-225 N203Q) above, with Q65S counted along it

ALX1 [26] = target: ALX1 (Homo sapiens, UniProt Q15699 118-204, L144V)
ALX1 (Homo sapiens, UniProt Q15699 118-204, L144V), sequence (Q15699 118-204 L144V): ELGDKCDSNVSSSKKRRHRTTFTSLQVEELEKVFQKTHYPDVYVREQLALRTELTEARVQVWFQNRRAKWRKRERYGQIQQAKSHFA

ALX1 [27] = target: ALX1 (Homo sapiens, UniProt Q15699 118-204, L144R)
ALX1 (Homo sapiens, UniProt Q15699 118-204, L144R), sequence (Q15699 118-204 L144R): as the sequence (Q15699 118-204 L144V) above, with V27R counted along it

ALX1 [28] = target: ALX1 (Homo sapiens, UniProt Q15699 118-204)
ALX1 (Homo sapiens, UniProt Q15699 118-204), sequence (Q15699 118-204): as the sequence (Q15699 118-204 L144V) above, with V27L counted along it

PROP1 [29] = target: PROP1 (Homo sapiens, UniProt O75360 56-141)
PROP1 (Homo sapiens, UniProt O75360 56-141), sequence (O75360 56-141): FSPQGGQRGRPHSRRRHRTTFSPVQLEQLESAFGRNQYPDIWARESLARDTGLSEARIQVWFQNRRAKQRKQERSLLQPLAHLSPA

PROP1 [30] = target: PROP1 (Homo sapiens, UniProt O75360 56-141, R99H)
PROP1 (Homo sapiens, UniProt O75360 56-141, R99H), sequence (O75360 56-141 R99H): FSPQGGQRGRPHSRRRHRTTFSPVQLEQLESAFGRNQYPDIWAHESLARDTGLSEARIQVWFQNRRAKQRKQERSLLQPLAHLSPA

PROP1 [31] = target: PROP1 (Homo sapiens, UniProt O75360 56-141, F88S)
PROP1 (Homo sapiens, UniProt O75360 56-141, F88S), sequence (O75360 56-141 F88S): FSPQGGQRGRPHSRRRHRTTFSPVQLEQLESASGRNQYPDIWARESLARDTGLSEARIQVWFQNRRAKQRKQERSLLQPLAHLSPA

ALX4 (Homo sapiens, UniProt Q9H161 200-286, Q225E), sequence (Q9H161 200-286 Q225E): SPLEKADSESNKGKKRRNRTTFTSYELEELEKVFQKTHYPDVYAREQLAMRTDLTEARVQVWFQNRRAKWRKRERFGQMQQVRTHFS
ALX4 (Homo sapiens, UniProt Q9H161 200-286), sequence (Q9H161 200-286): as the sequence (Q9H161 200-286 Q225E) above, with E26Q counted along it
VAX1 (Homo sapiens, UniProt Q5SQQ9 86-172), sequence (Q5SQQ9 86-172): as the sequence (Q5SQQ9 86-172 K157R) above, with R72K counted along it
VAX1 (Homo sapiens, UniProt Q5SQQ9 86-172, T142I), sequence (Q5SQQ9 86-172 T142I): as the sequence (Q5SQQ9 86-172 K157R) above, with T57I, R72K counted along it

Sequence: AGGAGCCC
- binding signal (ALX4 [1]): 7.99 upbm affinity estimate (log intensity, higher = more binding, comparable within an allelic series)
- binding signal (ALX4 [2]): 8.19 upbm affinity estimate (log intensity, higher = more binding, comparable within an allelic series)
- binding signal (VAX1 [3]): 6.97 upbm affinity estimate (log intensity, higher = more binding, comparable within an allelic series)
- binding signal (VAX1 [4]): 7.08 upbm affinity estimate (log intensity, higher = more binding, comparable within an allelic series)
- binding signal (VAX1 [5]): 7.05 upbm affinity estimate (log intensity, higher = more binding, comparable within an allelic series)

Sequence: GCTGCAGC
- binding signal (PAX4 [6]): 9.33 upbm affinity estimate (log intensity, higher = more binding, comparable within an allelic series)
- binding signal (PRRX1 [7]): 9.31 upbm affinity estimate (log intensity, higher = more binding, comparable within an allelic series)
- binding signal (PAX4 [8]): 9.16 upbm affinity estimate (log intensity, higher = more binding, comparable within an allelic series)
- binding signal (HOXA2 [9]): 7.32 upbm affinity estimate (log intensity, higher = more binding, comparable within an allelic series)
- binding signal (MSX2 [10]): 9.55 upbm affinity estimate (log intensity, higher = more binding, comparable within an allelic series)
- binding signal (PAX4 [11]): 9.38 upbm affinity estimate (log intensity, higher = more binding, comparable within an allelic series)
- binding signal (HOXA2 [12]): 10.3 upbm affinity estimate (log intensity, higher = more binding, comparable within an allelic series)
- binding signal (PAX4 [13]): 9.33 upbm affinity estimate (log intensity, higher = more binding, comparable within an allelic series)
- binding signal (MSX2 [14]): 9.49 upbm affinity estimate (log intensity, higher = more binding, comparable within an allelic series)
- binding signal (PAX4 [15]): 9.42 upbm affinity estimate (log intensity, higher = more binding, comparable within an allelic series)
- binding signal (MSX2 [16]): 9.48 upbm affinity estimate (log intensity, higher = more binding, comparable within an allelic series)
- binding signal (PAX4 [17]): 9.46 upbm affinity estimate (log intensity, higher = more binding, comparable within an allelic series)
- binding signal (HOXA2 [18]): 10.6 upbm affinity estimate (log intensity, higher = more binding, comparable within an allelic series)
- binding signal (PRRX1 [19]): 9.11 upbm affinity estimate (log intensity, higher = more binding, comparable within an allelic series)
- binding signal (HOXA2 [20]): 6.95 upbm affinity estimate (log intensity, higher = more binding, comparable within an allelic series)

Sequence: GAGGCACC
- binding signal (ALX4 [1]): 8.21 upbm affinity estimate (log intensity, higher = more binding, comparable within an allelic series)
- binding signal (ALX4 [2]): 8.22 upbm affinity estimate (log intensity, higher = more binding, comparable within an allelic series)
- binding signal (HOXA2 [9]): 7.41 upbm affinity estimate (log intensity, higher = more binding, comparable within an allelic series)
- binding signal (ALX3 [21]): 7.66 upbm affinity estimate (log intensity, higher = more binding, comparable within an allelic series)
- binding signal (PITX2): 7.88 upbm affinity estimate (log intensity, higher = more binding, comparable within an allelic series)
- binding signal (HOXA2 [12]): 10.5 upbm affinity estimate (log intensity, higher = more binding, comparable within an allelic series)
- binding signal (ALX3 [22]): 7.72 upbm affinity estimate (log intensity, higher = more binding, comparable within an allelic series)
- binding signal (ALX3 [23]): 7.51 upbm affinity estimate (log intensity, higher = more binding, comparable within an allelic series)
- binding signal (ALX3 [24]): 7.67 upbm affinity estimate (log intensity, higher = more binding, comparable within an allelic series)
- binding signal (HOXA2 [18]): 10.4 upbm affinity estimate (log intensity, higher = more binding, comparable within an allelic series)
- binding signal (ALX3 [25]): 7.65 upbm affinity estimate (log intensity, higher = more binding, comparable within an allelic series)
- binding signal (HOXA2 [20]): 7.42 upbm affinity estimate (log intensity, higher = more binding, comparable within an allelic series)

Sequence: ACCCTCGG
- binding signal (ALX4 [1]): 8.1 upbm affinity estimate (log intensity, higher = more binding, comparable within an allelic series)
- binding signal (ALX4 [2]): 8.11 upbm affinity estimate (log intensity, higher = more binding, comparable within an allelic series)
- binding signal (ALX1 [26]): 6.49 upbm affinity estimate (log intensity, higher = more binding, comparable within an allelic series)
- binding signal (ALX1 [27]): 6.58 upbm affinity estimate (log intensity, higher = more binding, comparable within an allelic series)
- binding signal (ALX1 [28]): 6.48 upbm affinity estimate (log intensity, higher = more binding, comparable within an allelic series)

Sequence: GTCTTAAA
- binding signal (PAX4 [6]): 10.3 upbm affinity estimate (log intensity, higher = more binding, comparable within an allelic series)
- binding signal (PAX4 [8]): 10.4 upbm affinity estimate (log intensity, higher = more binding, comparable within an allelic series)

Sequence: CCGTCTAG
- binding signal (ALX4 [1]): 7.85 upbm affinity estimate (log intensity, higher = more binding, comparable within an allelic series)
- binding signal (ALX4 [2]): 8.02 upbm affinity estimate (log intensity, higher = more binding, comparable within an allelic series)
- binding signal (MSX2 [10]): 9.52 upbm affinity estimate (log intensity, higher = more binding, comparable within an allelic series)
- binding signal (MSX2 [14]): 9.39 upbm affinity estimate (log intensity, higher = more binding, comparable within an allelic series)
- binding signal (VAX1 [3]): 6.91 upbm affinity estimate (log intensity, higher = more binding, comparable within an allelic series)
- binding signal (MSX2 [16]): 9.55 upbm affinity estimate (log intensity, higher = more binding, comparable within an allelic series)
- binding signal (VAX1 [4]): 7.09 upbm affinity estimate (log intensity, higher = more binding, comparable within an allelic series)
- binding signal (VAX1 [5]): 7.03 upbm affinity estimate (log intensity, higher = more binding, comparable within an allelic series)

Sequence: CCGCAGAC
- binding signal (ALX4 [1]): 8.08 upbm affinity estimate (log intensity, higher = more binding, comparable within an allelic series)
- binding signal (ALX4 [2]): 8.21 upbm affinity estimate (log intensity, higher = more binding, comparable within an allelic series)
- binding signal (HOXA2 [9]): 7.17 upbm affinity estimate (log intensity, higher = more binding, comparable within an allelic series)
- binding signal (HOXA2 [12]): 10.2 upbm affinity estimate (log intensity, higher = more binding, comparable within an allelic series)
- binding signal (HOXA2 [18]): 10.5 upbm affinity estimate (log intensity, higher = more binding, comparable within an allelic series)
- binding signal (HOXA2 [20]): 6.96 upbm affinity estimate (log intensity, higher = more binding, comparable within an allelic series)

Sequence: ACGGAGGC
- binding signal (ALX4 [1]): 8.04 upbm affinity estimate (log intensity, higher = more binding, comparable within an allelic series)
- binding signal (ALX4 [2]): 8.29 upbm affinity estimate (log intensity, higher = more binding, comparable within an allelic series)
- binding signal (MSX2 [10]): 9.59 upbm affinity estimate (log intensity, higher = more binding, comparable within an allelic series)
- binding signal (ALX3 [21]): 7.76 upbm affinity estimate (log intensity, higher = more binding, comparable within an allelic series)
- binding signal (MSX2 [14]): 9.53 upbm affinity estimate (log intensity, higher = more binding, comparable within an allelic series)
- binding signal (ALX3 [22]): 7.71 upbm affinity estimate (log intensity, higher = more binding, comparable within an allelic series)
- binding signal (PROP1 [29]): 6.67 upbm affinity estimate (log intensity, higher = more binding, comparable within an allelic series)
- binding signal (PROP1 [30]): 6.65 upbm affinity estimate (log intensity, higher = more binding, comparable within an allelic series)
- binding signal (ALX3 [23]): 7.84 upbm affinity estimate (log intensity, higher = more binding, comparable within an allelic series)
- binding signal (ALX3 [24]): 7.82 upbm affinity estimate (log intensity, higher = more binding, comparable within an allelic series)
- binding signal (PROP1 [31]): 6.49 upbm affinity estimate (log intensity, higher = more binding, comparable within an allelic series)
- binding signal (MSX2 [16]): 9.52 upbm affinity estimate (log intensity, higher = more binding, comparable within an allelic series)
- binding signal (ALX3 [25]): 7.76 upbm affinity estimate (log intensity, higher = more binding, comparable within an allelic series)
